Tests used:
Settings in all cases: treatment time: 24 h
[1] = tested on: A549-ACTB-RAB5A; test: lowest phenotypically active concentration; higher = less potent
Outline: (§1)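 Live-cell features were measured per well and normalised to solvent control wells after fifteen gene-edited A549, HepG2 and WPMY1 reporter lines had been treated for 24 h at 0.3, 1, 3 or 9 µM in four wells each. A condition was deviating when ≥3 of 4 wells sat beyond the 95th percentile of control Euclidean distances. It was reproducible when the median replicate Pearson correlation exceeded the 95th percentile of non-replicates. Phenotypic activity demanded both.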

[2] = tested on: A549-CANX-COX4; test: as above
Outline: as §1

[3] = tested on: A549-GM130-SQSTM1; test: as above
Outline: as §1

[4] = tested on: A549-TP53BP1-CLTA; test: as above
Outline: as §1

[5] = tested on: A549-TUBA1B-RELA; test: as above
Outline: as §1

[6] = tested on: A549-ACTB-RAB5A; test: phenotypically active (imaging signature differs from DMSO and reproducible) at any of 0.3-9 uM (binary (1 = active, 0 = inactive)); higher = active
Outline: as §1

[7] = tested on: A549-CANX-COX4; test: as above
Outline: as §1

[8] = tested on: A549-GM130-SQSTM1; test: as above
Outline: as §1

[9] = tested on: A549-TP53BP1-CLTA; test: as above
Outline: as §1

[10] = tested on: A549-TUBA1B-RELA; test: as above
Outline: as §1

[11] = tested on: HepG2-ACTB-RAB5A; test: as above
Outline: as §1

[12] = tested on: HepG2-CANX-COX4; test: as above
Outline: as §1

[13] = tested on: HepG2-GM130-SQSTM1; test: as above
Outline: as §1

[14] = tested on: HepG2-TP53BP1-CLTA; test: as above
Outline: as §1

[15] = tested on: HepG2-TUBA1B-RELA; test: as above
Outline: as §1

[16] = tested on: WPMY1-ACTB-RAB5A; test: as above
Outline: as §1

[17] = tested on: WPMY1-CANX-COX4; test: as above
Outline: as §1

[18] = tested on: WPMY1-GM130-SQSTM1; test: as above
Outline: as §1

[19] = tested on: WPMY1-TP53BP1-CLTA; test: as above
Outline: as §1

[20] = tested on: WPMY1-TUBA1B-RELA; test: as above
Outline: as §1

COc1cc(C[C@H]2C(=O)OC[C@@H]2Cc2ccc(OC)c(OC)c2)ccc1O [Arctigenin]
active: phenotypically active [6] 1 | phenotypically active [7] 1 | phenotypically active [8] 1 | phenotypically active [9] 1 | phenotypically active [10] 1 | phenotypically active [11] 1 | phenotypically active [12] 1 | phenotypically active [13] 1 | phenotypically active [14] 1 | phenotypically active [15] 1
3 µM: lowest phenotypically active concentration [1] | lowest phenotypically active concentration [2] | lowest phenotypically active concentration [3] | lowest phenotypically active concentration [4]
9 µM: lowest phenotypically active concentration [5]
inactive: phenotypically active [16] 0 | phenotypically active [17] 0 | phenotypically active [18] 0 | phenotypically active [19] 0 | phenotypically active [20] 0

CCOCCn1c(N2CCCN(C)CC2)nc2ccccc21 [emedastine]
inactive: phenotypically active [6] 0 | phenotypically active [7] 0 | phenotypically active [8] 0 | phenotypically active [9] 0 | phenotypically active [10] 0 | phenotypically active [11] 0 | phenotypically active [12] 0 | phenotypically active [13] 0 | phenotypically active [14] 0 | phenotypically active [15] 0 | phenotypically active [16] 0 | phenotypically active [17] 0 | phenotypically active [18] 0 | phenotypically active [19] 0 | phenotypically active [20] 0

COc1cc2ncnc(Nc3ccc(O)c(Br)c3)c2cc1OC
1 µM: lowest phenotypically active concentration [1] | lowest phenotypically active concentration [4]
3 µM: lowest phenotypically active concentration [2] | lowest phenotypically active concentration [3] | lowest phenotypically active concentration [5]
inactive: phenotypically active [20] 0
active: phenotypically active [6] 1 | phenotypically active [7] 1 | phenotypically active [8] 1 | phenotypically active [9] 1 | phenotypically active [10] 1 | phenotypically active [11] 1 | phenotypically active [12] 1 | phenotypically active [13] 1 | phenotypically active [14] 1 | phenotypically active [15] 1 | phenotypically active [16] 1 | phenotypically active [17] 1 | phenotypically active [18] 1 | phenotypically active [19] 1

CC(Oc1ccc(O)cc1)(P(=O)(O)O)P(=O)(O)O
inactive: phenotypically active [6] 0 | phenotypically active [7] 0 | phenotypically active [8] 0 | phenotypically active [9] 0 | phenotypically active [10] 0 | phenotypically active [11] 0 | phenotypically active [12] 0 | phenotypically active [13] 0 | phenotypically active [14] 0 | phenotypically active [15] 0 | phenotypically active [16] 0 | phenotypically active [17] 0 | phenotypically active [18] 0 | phenotypically active [19] 0 | phenotypically active [20] 0

CC(=O)[C@@]1(O)CC[C@H]2[C@@H]3C[C@H](C)C4=CC(=O)C=C[C@]4(C)[C@@]3(F)[C@@H](O)C[C@@]21C [fluorometholone]
≤ 0.3 µM: lowest phenotypically active concentration [1] | lowest phenotypically active concentration [2] | lowest phenotypically active concentration [3] | lowest phenotypically active concentration [4] | lowest phenotypically active concentration [5]
inactive: phenotypically active [11] 0 | phenotypically active [12] 0 | phenotypically active [13] 0 | phenotypically active [14] 0 | phenotypically active [15] 0 | phenotypically active [16] 0 | phenotypically active [17] 0 | phenotypically active [18] 0 | phenotypically active [19] 0 | phenotypically active [20] 0
active: phenotypically active [6] 1 | phenotypically active [7] 1 | phenotypically active [8] 1 | phenotypically active [9] 1 | phenotypically active [10] 1

Nc1nc(OCC2CCCCC2)c2nc[nH]c2n1
9 µM: lowest phenotypically active concentration [1]
active: phenotypically active [6] 1
inactive: phenotypically active [7] 0 | phenotypically active [8] 0 | phenotypically active [9] 0 | phenotypically active [10] 0 | phenotypically active [11] 0 | phenotypically active [12] 0 | phenotypically active [13] 0 | phenotypically active [14] 0 | phenotypically active [15] 0 | phenotypically active [16] 0 | phenotypically active [17] 0 | phenotypically active [18] 0 | phenotypically active [19] 0 | phenotypically active [20] 0

C[C@]1(OC(=O)/C=C/c2ccccc2)C[C@@H](O)[C@]2(O)C=CO[C@@H](O[C@@H]3O[C@H](CO)[C@@H](O)[C@H](O)[C@H]3O)[C@@H]21 [Harpagoside]
inactive: phenotypically active [6] 0 | phenotypically active [7] 0 | phenotypically active [8] 0 | phenotypically active [9] 0 | phenotypically active [10] 0 | phenotypically active [11] 0 | phenotypically active [12] 0 | phenotypically active [13] 0 | phenotypically active [14] 0 | phenotypically active [15] 0 | phenotypically active [16] 0 | phenotypically active [17] 0 | phenotypically active [18] 0 | phenotypically active [19] 0 | phenotypically active [20] 0

Source: the supplement of paper PMC7411054
